Results on five compounds are retold here after PubChem BioAssay AID624304 (Sanford-Burnham Center for Chemical Genomics, 2012).

Hit rate of the full screen: of about 360,000 compounds, about 1,800 (0.5%) were called active.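 How the source made its calls: active means interference check ratio from 0.5 to 1.5 plus GFP to RFP signal ratio inhibition reaching or exceeding a fixed threshold (cut at about 30% in these data, passing the limit was not always enough); inactive means the rest.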 Only a selection was taken, and actives are over-represented in it overall.

This assay can be described thus: suppressors of acrylamide-induced Pgst-4::GFP reporter in worms, primary screen, SKN-1 inhibitor project, whole organism, uHTS, GFP/RFP fluorescence ratio, strain VP596 (AID 624304). The following applies: C. elegans VP596 Pgst-4::GFP/RFP ratio, 24 h, at 21.8 µM, hits give high values.
For orientation: inhibition means the drop in the measured response relative to a control, in per cent. As to `Cc1ccc(P(=S)(c2ccc(C)o2)N2CCOCC2)o1`, the inhibition is 36.8% (active).
Take `CC[N+]1(C)CCCC(OC(=O)C(O)(c2ccccc2)c2ccccc2)C1` (stereo not given): the inhibition is -6.17% (inactive).
Under `CN(C)C(=O)Oc1ccc(NC(=O)N2CCOCC2)cc1` stands 12% (inactive).
Under `CN(C)CC1Oc2ccccc2OC1(O)c1ccccc1` (stereo not given) stands -1.82% (inactive); under `CC1CCCN1CCC(C(N)=O)(c1ccccc1)c1ccccc1` (stereo not given), -0.187% (inactive).
